From PubChem
tim23-1 inh – growth inhibitors of tim23-1 mutant yeast. S. cerevisiae tim23-1 growth, BacTiter-Glo luminescence, 24 h. inhibition, % at 20 µM. 330,000 tested, 1.3% active. AID 463212;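 active means growth inhibition of the mutant yeast at or above 50%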;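 further: temperature-sensitive mutant grown at 25 °C; plate controls were DMSO-treated mutant yeast for no effect and medium wells lacking yeast for full effect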
PfHsp90 set2 – inhibits growth of yeast expressing Plasmodium falciparum Hsp90; S. cerevisiae expressing PfHsp90, BacTiter-Glo ATP, 48 h; yeast lacking PDR1 and PDR3 efflux regulators; inhibition, % at 9.4 µM; 310,000 tested, 0.32% active; AID 504621;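 active means every replicate shows inhibition above about 80%, whatever the replicate mean, limit read from the data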;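 further: 0% = DMSO neutral controls and 100% = 20 µM radicicol positive controls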
TIM10 inh – TIM10 yeast growth inhibition; 330,000 tested, 1.4% active; S. cerevisiae TIM10 strain growth, BacTiter-Glo luminescence, 24 h; inhibition, % at 10 µM;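 active means inhibition of 40% or more at the single tested concentration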;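 further: wild-type TIM10 isogenic control strain grown at permissive 25 °C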
tim10-1 inh – tim10-1 yeast growth inhibition | S. cerevisiae tim10-1 ts strain growth, BacTiter-Glo, 24 h | inhibition, % at 20 µM | 330,000 tested, 2.2% active | AID 463190;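 active means inhibition of at least 40%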;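 further: mutant grown at 25 °C; 0% = DMSO wells with yeast and 100% = wells holding no yeast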
SKKanGAS inh – SKKanGAS growth inhibition | S. pyogenes SKKanGAS, kanamycin growth, BacTiter-Glo, 6 h | inhibition, % at 7.5 µM | 300,000 tested, 1.3% active | AID 1662;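 active means mean replicate score, as percent of positive control median, at least 50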;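 further: strain carries kanamycin resistance gene driven by streptokinase promoter and grows in 40 µg/ml kanamycin; loss of luminescence reflects streptokinase promoter inhibition or plain growth inhibition; 0% = median of DMSO wells and 100% = positive control at its reference dose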
NALP1 yeast inh – inhibitors of NALP1 inflammasome in yeast. S. cerevisiae NALP1/ASC/caspase-1 growth, X-gal OD620, 72 h. 280,000 tested, 0.61% active. inhibition, % at 10 µM. AID 2071; in the data active means inhibition mostly above about 24%, no sharp cut-off; inactive means mostly below about 32%
tim10 confirm – TIM10 yeast growth inhibition, confirmed. shares compounds with TIM10 inh. S. cerevisiae tim10 strain growth, BacTiter-Glo luminescence, 24 h. inhibition, % at 10 µM. 4,600 tested, 63% active;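 active means inhibition of yeast growth at or above a set limit in either of two replicates at 10 µM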;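 further: this counterscreen used the strain with wild-type TIM10; 0% = yeast with DMSO and 100% = medium wells lacking yeast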
Active calls of the source: *; ? = inconclusive; / = no result given. This is a sample that favours compounds with a hit; in the whole collection about 4.8% have one here.

SMILES	tim23-1 inh	PfHsp90 set2	TIM10 inh	tim10-1 inh	SKKanGAS inh	NALP1 yeast inh	tim10 confirm
CC1(C)Cc2ccccc2C(c2cc3ccccc3oc2=O)=N1	18	-4	18	12	1	-2	/
COc1ccc(C/C(N)=N/OC(=O)c2ccc(Cl)cc2)cc1	43	7	49*	40	0	-7	59*
CCn1c(C)cs/c1=N\C(=S)Nc1ccccc1C	48	4	41*	35	-1	21	-34
CC(C)c1ccc(NC(=O)Cc2cn(C)c3ccccc23)cc1	33	-14	47*	26	-9	7	32*
Cc1cccc(NC(=S)NN(Cc2ccccc2)c2ccccc2)c1C	16	-12	43*	30	8	8	-21
COc1ccc(C2OCC(C)(C)CO2)cc1OC	/	1	/	/	/	/	/
COc1ccc(C(C)C)cc1S(=O)(=O)NCC1CCCO1 (stereo unspecified)	-9	3	-2	3	-2	1	/
Cc1ccc(/C=N/NC(=O)c2csc(C)c2)o1	6	5	13	2	-6	-6	/
CN(CC(=O)Nc1ccc(F)c(F)c1F)C(=O)CN1C(=O)NC2(CCCC2)C1=O	6	0	-3	-4	13	/	/
O=[N+]([O-])c1ccc(/C=N/Nc2ccnc3cc(Cl)ccc23)o1	-2	-16	64*	24	?	21	71*
CCOC(=O)C1CCN(C(=O)c2sc3ncnc(N4CCC(C)CC4)c3c2C)CC1	28	22	41*	35	1	-39	16
Cc1onc(-c2c(Cl)cccc2Cl)c1C(=O)N1CCN(c2ccccc2)CC1	19	12	42*	20	2	3	-1
COC(=O)C1=C(C)NC(=O)/C1=C\c1ccco1	-6	5	11	-12	-5	-19	/
Cc1[nH]n(-c2ccccc2)c(=O)c1C(c1ccccc1C(=O)O)c1c(C)[nH]n(-c2ccccc2)c1=O	9	3	6	-6	-1	32	/
CN1CCC(NC(=O)c2cccc(Oc3ccccc3)c2)CC1	5	-18	5	0	-1	26	/
CN(Cc1cnn(C)c1)Cc1nc(-c2ccc(Cl)cc2)no1	14	10	-2	6	-4	-3	/
CC(=O)Nc1cc2c(cc1NC(=O)Cn1nnc(-c3ccc(C)o3)n1)OCCO2	-2	1	1	-3	2	-3	/
CCc1ccc(/C=C2\SC(N3CCCC3)=NC2=O)cc1	38	-18	44*	21	8	-7	41*
N#C/C(=C\c1ccc(C#N)cc1)C(=O)N1CCCC1	47	/	50*	38	-3	-2	34*
CC(=O)Nc1ccc(NC(=O)c2ccc(OCc3c(C)noc3C)cc2)cc1	-15	-12	-18	-5	/	/	/
N#C/C(=C\c1cccnc1)c1nc2ccccc2[nH]1	13	/	75*	19	-3	-15	-2
COc1ccc2[nH]c(=O)c3c(c2c1)OC(C)(C)C=C3	1	/	2	17	-3	-15	/
COc1ccc(C(=O)N/C(=C/c2ccc(Cl)cc2)C(=O)NCc2ccncc2)cc1	-9	-3	96*	-9	0	3	4
Cc1ccc2[nH]c(C)c(/C=N/Nc3nc4ccccc4s3)c2c1	48	106*	42*	39	6	-11	59*
CCCc1ccc(Oc2cn[nH]c2-c2ccc(O)cc2O)cc1	-36	?	44*	4	/	-5	72*
SMILES	tim23-1 inh	PfHsp90 set2	TIM10 inh	tim10-1 inh	SKKanGAS inh	NALP1 yeast inh	tim10 confirm
CCN(C[C@H]1N[C@@](Cc2ccccc2)(C(=O)OC)[C@H]2C(=O)N(Cc3ccccc3)C(=O)[C@@H]12)C(=O)Nc1ccc(C)cc1	18	3	8	16	/	/	/
Cc1nc(-c2ccccn2)nc(SCC(=O)c2ccc(F)cc2)c1Cl	41	14	41*	29	85*	/	42*
CCN(C(=O)Cn1c(=O)n2nc(CCn3nc(C)cc3C)nc2c2ccccc21)c1cccc(C)c1	44	-14	48*	36	/	4	45*
CC(C)(C)c1cc(NC(=O)Nc2ccc(Br)cc2Cl)no1	30	16	42*	29	-2	17	41*
Cc1cccc(C(=O)NC(=S)NCc2ccccc2)c1	28	-35	8	8	4	/	/
O=C(NCCN1CCOCC1)NC1(C(F)(F)F)Oc2ccccc2O1	10	-1	-10	7	-3	16	/
COc1ccccc1N1CCN(C(=O)c2cc(-c3cccc(Cl)c3)on2)CC1	42	-1	43*	40	18	-37	31*
COc1cc(NC(=O)c2ccccc2)cc(OC)c1	43	-4	68*	23	6	7	46*
CCN(CC)c1ccc(C(=S)NC2CCCCC2)cc1	24	-1	46*	32	0	-1	28
CC(C)c1ccccc1NC(=S)NC1CCCCC1	14	-2	46*	37	7	-6	25
CCN(CCCNC(=O)C1CCN(C(=O)c2cc3sccc3n2C)CC1)Cc1ccccc1	-17	-6	-2	-24	-5	21	/
O=C1CCC/C=C\C[C@@H](CC(=O)N(CCO)Cc2ccccc2)C(=O)N2CCC[C@H]2CO1	21	/	2	13	/	/	/
CC(=O)Oc1ccc([C@@H]2COc3c(ccc4c3C=CC(C)(C)O4)C2)c(OC(C)=O)c1	11	-77	6	3	9	/	/
Cc1ccc(O)c(C(=O)/C=C/c2ccc3c(c2)OCCCO3)c1	37	-7	49*	38	-48	31	56*
O=c1c(C=Nc2cccc(C(F)(F)F)c2)c[nH]n1-c1cccc(Cl)n1	-11	-59	-6	11	11	2	/
Oc1ccccc1Cn1c(-c2ccccc2O)nc2ccccc21	3	-11	52*	35	15	31	22
O=C(Nc1ccc(Cl)cc1)N1CCC(c2nc(-c3ccccc3Cl)no2)CC1	-6	-12	48*	30	35	23	19
Fc1ccc2nc(Nc3ccccc3)sc2c1	24	-23	43*	30	-1	14	30
CC(C)NC(=O)N(C)C[C@@H]1Oc2c(NC(=O)C3CCOCC3)cccc2C(=O)N([C@@H](C)CO)C[C@H]1C	-21	-14	97*	-8	/	/	-10
O=C(CSc1n[nH]c(-c2cccs2)n1)N1CCCC1	-9	-12	-1	-14	/	/	/
Cc1ccc(C)c(Oc2ncnc(N)c2[N+](=O)[O-])c1	29	-8	22	18	-16	30	/
Clc1cccc(Cl)c1/C=N/Nc1c(Cl)cncc1Cl	-5	2	36	28	30	2	/
O=C(N/N=C/c1ccccc1OCc1ccccc1)c1cccnc1	42	2	40*	29	3	43	21
Fc1cccc(Cn2cc(C(=S)N3CCCCC3)c3ccccc32)c1	36	-27	48*	38	11	19	30
